KB-V1 MDR tox = kills drug-selected multidrug resistant KB-V1 cells | Potency, µM (series often up to 46.1 µM), usual class: cytotoxic | 400,000 tested, 3.4% active | KB-V1 MDR cells viability, CellTiter-Glo, 72 h | AID 1347076; also: nearly all actives have a fitted effect of over 60% in size
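KB-V1 MDR subline cells in DMEM (phenol-red free, 10% FBS) exposed to compounds in qHTS concentration series for 72 h at 37 degrees C. Viability read by CellTiter-Glo luminescence; concentration-effect curves fitted after normalization and correction.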
KB-3-1 tox = kills parental KB-3-1 adenocarcinoma cells; KB-3-1 viability, CellTiter-Glo ATP luminescence, 72 h; Potency, µM (doses to about 46.1 µM), hits mostly cytotoxic; 400,000 tested, 1.4% active; AID 1347075; also: nearly all actives have a fitted effect of over 60% in size
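Screening of KB-3-1 cells (DMEM, 10% FBS, phenol-red free) ran from lowest to highest compound concentration; after 72 h at 37 °C viability was read luminescently and curves fitted.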
SW480 rereplic = DNA re-replication induction in SW480 cells. SW480 DNA re-replication, Hoechst DNA content imaging, 48 h. Potency, µM (series often up to 46.1 µM), actives largely listed as activators. 340,000 tested, 1.8% active. AID 624297; also: nearly all actives have a fitted effect of over 55% in size
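SW480 cells exposed to compounds for 48 hr at 37 C, 5% CO2, then Hoechst-stained 40 min. Nuclear DNA content imaged by fluorescence scanning (405 nm excitation, 500-530 nm emission); re-replication scored as increased high-intensity nuclei.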
Giardia kill = Giardia lamblia killing; Giardia lamblia trophozoite viability; activity change, % at 7.66 µM, hits read low; 340,000 tested, 0.15% active; AID 540267; in the data active = activity change below about -80%; inconclusive = between about -30% and that limit;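 also: parasites exposed to compound for two days anaerobically before the ATP read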
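Trophozoite viability was measured as ATP-dependent luminescence, read 15-30 min after reagent addition. Before that, parasites at 100 cells/well were exposed to compounds for 48 h, anaerobically, at 37 deg C.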
ASM inhibitor = human S-ASM enzyme inhibition; placental ASM, HMU-PC fluorogenic substrate, 60 min; Potency, µM (top dose mostly 57.5 µM), most hits filed as inhibitors; 340,000 tested, 0.006% active; AID 504937
Target sequence (P17405 47-631 limits assumed): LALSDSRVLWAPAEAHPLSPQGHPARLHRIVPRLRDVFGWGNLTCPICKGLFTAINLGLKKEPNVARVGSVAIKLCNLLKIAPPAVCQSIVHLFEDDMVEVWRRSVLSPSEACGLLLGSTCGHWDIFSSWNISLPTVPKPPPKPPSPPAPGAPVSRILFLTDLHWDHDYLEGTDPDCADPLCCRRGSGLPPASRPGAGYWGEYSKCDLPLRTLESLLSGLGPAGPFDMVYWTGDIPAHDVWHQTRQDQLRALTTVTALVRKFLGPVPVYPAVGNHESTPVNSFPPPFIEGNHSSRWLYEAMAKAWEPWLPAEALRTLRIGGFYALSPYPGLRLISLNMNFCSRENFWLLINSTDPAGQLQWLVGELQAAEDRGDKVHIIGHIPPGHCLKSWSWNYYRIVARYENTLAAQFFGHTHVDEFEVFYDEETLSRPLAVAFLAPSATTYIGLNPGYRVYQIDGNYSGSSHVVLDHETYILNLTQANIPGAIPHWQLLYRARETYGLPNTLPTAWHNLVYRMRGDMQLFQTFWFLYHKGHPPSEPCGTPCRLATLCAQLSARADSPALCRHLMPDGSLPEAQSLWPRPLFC
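Human placenta-derived ASM preincubated with compound 10 min at room temperature, then reacted with 9 uM (final) fluorogenic HMU-PC substrate for 60 min at 37 C. Stop solution raises pH to 10; fluorescence read at Ex 386/Em 447 nm.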
MCF10A rerep = DNA re-replication induction in MCF 10a cells | MCF 10A DNA re-replication, Hoechst nuclear intensity, 48 h | Potency, µM (doses to about 46.1 µM), usual class: activators | 350,000 tested, 2.9% active; also: nearly all actives have a fitted effect of over 50% in size
Large screens that a line does not name were inactive. Compounds with a hit are over-represented: about 6.9% of the library has one in this group of screens. Unless noted, calls follow the shape of the dose curve; as a rule, active = well fitted curve in the direction sought with a large enough effect; inconclusive = small, poorly fitted or top-dose-only effect, or another doubt; inactive = no such curve, though single readings can be large; an effect the other way counts as inactive or inconclusive.

CCOC(=O)c1cccc(NC(=O)N2CC=C(c3c[nH]c4ccccc34)CC2)c1	none (no result: SW480 rereplic, Giardia kill, ASM inhibitor, MCF10A rerep)
COc1ccc(C(C(=O)NC2CCCC2)N(Cc2ccccc2)C(=O)c2nsc(Cl)c2Cl)cc1 (configuration not stated)	none
Cc1cc(NC(=O)c2cc(-c3ccccc3C)nc3ccccc23)no1	none
Cc1ccc(C(=O)CSc2nc(-c3ccccc3)nc3c2CCCC3)cc1C	none (no result: SW480 rereplic, Giardia kill, ASM inhibitor, MCF10A rerep)
Cc1cccc(-c2nnn3c2nc(NCCc2ccc(S(N)(=O)=O)cc2)c2ccccc23)c1	SW480 rereplic 2.3µM, MCF10A rerep 5.2µM
COc1ccc(S(=O)(=O)N2CCCCCC2)cc1C(=O)N(C)Cc1ccc(C(C)(C)C)cc1	KB-V1 MDR tox inconclusive, KB-3-1 tox inconclusive, MCF10A rerep 18µM
Cc1ccc(-c2nnc(Cc3ccc(Cl)cc3)o2)cc1	none
Cc1ccc(S(=O)(=O)N2CCCOC2CNC(=O)C(=O)NCc2cccs2)cc1 (configuration not stated)	KB-V1 MDR tox 9.2µM, SW480 rereplic inconclusive
COc1ccc(NC(=O)CCOc2ccc(C)cc2)cc1S(=O)(=O)N1CCOCC1	KB-V1 MDR tox 18µM
CSc1ccc(/C=C2\C=Cc3ccc([N+](=O)[O-])cc32)cc1	KB-V1 MDR tox inconclusive (no result: SW480 rereplic, Giardia kill, ASM inhibitor, MCF10A rerep)
Cc1cc(N/N=C/c2ccc(Cl)cc2Cl)nc(NCc2ccccc2)n1	KB-V1 MDR tox 8.2µM, SW480 rereplic inconclusive, ASM inhibitor inconclusive, MCF10A rerep inconclusive
CCCCc1ccc(NC(=S)Nc2ccc(Nc3ccc(OC)cc3)cc2)cc1	KB-V1 MDR tox 16µM, KB-3-1 tox inconclusive, SW480 rereplic inconclusive, MCF10A rerep 21µM
O=C(Nc1ccc2oc(-c3ccccc3)nc2c1)c1cccs1	none
COc1ccc(-c2[nH]nc3nc(N4CCN(C(=O)c5ccoc5)CC4)cc(C(F)(F)F)c23)cc1	KB-V1 MDR tox 6.51µM, KB-3-1 tox inconclusive (no result: SW480 rereplic, Giardia kill, ASM inhibitor, MCF10A rerep)
CN(C)CCCOC(=O)COc1ccc(C(C)(C)C)cc1	none
O=C(NCCCN1CCOCC1)c1cccc(S(=O)(=O)N2CCN(c3ccccc3)CC2)c1	none (no result: ASM inhibitor)
Cc1ccc(OCC(=O)N(Cc2ccccc2)C(C)(C)C)c([N+](=O)[O-])n1	KB-V1 MDR tox 23µM
CC(C)(C)c1ccc(S(=O)(=O)/N=C2\C=C(NS(=O)(=O)c3ccccc3)C(=O)c3ccccc32)cc1	SW480 rereplic inconclusive
COc1ccc(NC(=O)CSc2nc3nc(-c4cccs4)cc(C(F)(F)F)c3c(=O)[nH]2)c(OC)c1	MCF10A rerep inconclusive
CC(=O)c1cccc(NC(=S)NC(=O)c2ccccc2Br)c1	KB-V1 MDR tox 21µM
Cc1ccc(CN(c2ccc(C(=O)NCc3cccnc3)cc2)S(C)(=O)=O)cc1	none
O=C(N/N=C\c1c(O)ccc2ccccc12)c1ccc(Cn2cccn2)o1	KB-V1 MDR tox inconclusive, KB-3-1 tox 16µM, SW480 rereplic inconclusive, MCF10A rerep 10µM
OC(COc1c(F)cc(Br)cc1F)CN1CCN(c2ccc(F)cc2)CC1 (configuration not stated)	KB-V1 MDR tox 16µM, KB-3-1 tox inconclusive
CCCCCCCCC(=O)N/N=C/c1ccccn1	none
COc1ccccc1OCC(O)Cn1c(=N)n(Cc2ccccc2)c2ccccc21 (configuration not stated)	KB-V1 MDR tox inconclusive, KB-3-1 tox 16µM, SW480 rereplic inconclusive, MCF10A rerep inconclusive
CCCCSCCCNC(=O)CN1C(=O)c2cccnc2Oc2ccc(Cl)cc21	none (no result: SW480 rereplic, Giardia kill, ASM inhibitor, MCF10A rerep)
COc1cccc(-c2nc(-c3ccc(-c4ccccc4)nc3OC)no2)c1	none (no result: SW480 rereplic, Giardia kill, ASM inhibitor, MCF10A rerep)
CC(C)Cc1nc2sc3c(=O)[nH]cnc3c2c2c1CCC2	KB-V1 MDR tox 16µM
Clc1ccc2nc(Nc3ccccc3Cl)nc(-c3ccccc3)c2c1	none (no result: SW480 rereplic, Giardia kill, ASM inhibitor, MCF10A rerep)
Fc1cccc(F)c1-n1c(CN2CCCCC2)csc1=S	KB-V1 MDR tox inconclusive, KB-3-1 tox 23.1µM, SW480 rereplic 14.6µM, MCF10A rerep inconclusive
COc1ccc(-c2cn3c(C)c(C(=O)NCCN4CCOCC4)sc3n2)cc1	KB-V1 MDR tox 11.6µM
COc1ccc(-c2ccc3ncnc(NCCc4cnc[nH]4)c3c2)cc1OC	KB-3-1 tox inconclusive (no result: SW480 rereplic, Giardia kill, ASM inhibitor, MCF10A rerep)
COCCn1ccc2c(OCC(=O)Nc3cc(OC)ccc3OC)cccc2c1=O	KB-V1 MDR tox inconclusive, MCF10A rerep inconclusive (no result: ASM inhibitor)
COc1ccc(C(=O)c2sc3nc(-c4ccccc4)ccc3c2N)cc1	KB-3-1 tox inconclusive, SW480 rereplic 21µM, MCF10A rerep 3.7µM
O=[N+]([O-])c1ccc(NC(=S)NCCc2ccc(F)cc2)cc1	KB-3-1 tox inconclusive, SW480 rereplic inconclusive, MCF10A rerep 10µM
C[C@H]1CN([C@@H](C)CO)C(=O)c2cccc(NC(=O)C3CC3)c2O[C@H]1CN(C)Cc1ccncc1	SW480 rereplic inconclusive
Cc1sc2nc(SCC(=O)C(C)(C)C)n(Cc3ccco3)c(=O)c2c1C	KB-V1 MDR tox 2.6µM, KB-3-1 tox inconclusive, SW480 rereplic 5.8µM, MCF10A rerep 5.8µM
COc1ccc(-c2csc(N(CCc3ccc(OC)c(OC)c3)C(=O)COc3ccccc3)n2)cc1	KB-V1 MDR tox 3.7µM
CCOc1ccc(OCCNC2CCCC2)cc1	KB-V1 MDR tox inconclusive
COc1ccc(-n2ccnc(SCC(=O)NCc3ccccc3Cl)c2=O)cc1	none
CCOC(=O)C1=C(C)NC(=O)NC1c1ccc(N2CCC(c3ccccc3)=N2)cc1 (configuration not stated)	SW480 rereplic 23µM, MCF10A rerep inconclusive
Nc1cc2nsnc2cc1Br	SW480 rereplic 18µM, MCF10A rerep inconclusive
Cc1cc(Nc2cccc(F)c2)nc(NCc2ccccc2)n1	KB-V1 MDR tox 8.2µM, KB-3-1 tox inconclusive, SW480 rereplic inconclusive, ASM inhibitor inconclusive, MCF10A rerep inconclusive
COc1ccc2cc(-c3cc(C(=O)OCC(=O)NC4CCS(=O)(=O)C4)c4ccccc4n3)ccc2c1 (configuration not stated)	SW480 rereplic inconclusive, Giardia kill -88, MCF10A rerep 7.3µM
CCCN1CCN(CCCNC(=O)c2ccc3nc(N4CCC(C)CC4)sc3c2)CC1	none
O=c1c2cc3c(cc2nc2sc(Nc4ccc(F)c(Cl)c4)nn12)OCO3	none (no result: SW480 rereplic, Giardia kill, ASM inhibitor, MCF10A rerep)

Source: PubChem
